Data reported in the supplement of paper PMC11732987, “Enantioselective OTUD7B fragment discovery through chemoproteomics screening and high-throughput optimisation” (Communications Chemistry, 2025).

How the values were obtained:
Test in all cases: log2 ratio of Biotin-Ahx-Ub-VS probe labelling (fragment/DMSO); higher = less target engagement (more negative = stronger competition), active = hit call of the paper (q ≤ 0.05, log2 ratio ≤ -1)
Settings in all cases: compound concentration: 200 uM; treatment time: 3 h
USP42 = target: T1, USP42 (UniProt Q9H9J4)
T1 sequence (whole entry): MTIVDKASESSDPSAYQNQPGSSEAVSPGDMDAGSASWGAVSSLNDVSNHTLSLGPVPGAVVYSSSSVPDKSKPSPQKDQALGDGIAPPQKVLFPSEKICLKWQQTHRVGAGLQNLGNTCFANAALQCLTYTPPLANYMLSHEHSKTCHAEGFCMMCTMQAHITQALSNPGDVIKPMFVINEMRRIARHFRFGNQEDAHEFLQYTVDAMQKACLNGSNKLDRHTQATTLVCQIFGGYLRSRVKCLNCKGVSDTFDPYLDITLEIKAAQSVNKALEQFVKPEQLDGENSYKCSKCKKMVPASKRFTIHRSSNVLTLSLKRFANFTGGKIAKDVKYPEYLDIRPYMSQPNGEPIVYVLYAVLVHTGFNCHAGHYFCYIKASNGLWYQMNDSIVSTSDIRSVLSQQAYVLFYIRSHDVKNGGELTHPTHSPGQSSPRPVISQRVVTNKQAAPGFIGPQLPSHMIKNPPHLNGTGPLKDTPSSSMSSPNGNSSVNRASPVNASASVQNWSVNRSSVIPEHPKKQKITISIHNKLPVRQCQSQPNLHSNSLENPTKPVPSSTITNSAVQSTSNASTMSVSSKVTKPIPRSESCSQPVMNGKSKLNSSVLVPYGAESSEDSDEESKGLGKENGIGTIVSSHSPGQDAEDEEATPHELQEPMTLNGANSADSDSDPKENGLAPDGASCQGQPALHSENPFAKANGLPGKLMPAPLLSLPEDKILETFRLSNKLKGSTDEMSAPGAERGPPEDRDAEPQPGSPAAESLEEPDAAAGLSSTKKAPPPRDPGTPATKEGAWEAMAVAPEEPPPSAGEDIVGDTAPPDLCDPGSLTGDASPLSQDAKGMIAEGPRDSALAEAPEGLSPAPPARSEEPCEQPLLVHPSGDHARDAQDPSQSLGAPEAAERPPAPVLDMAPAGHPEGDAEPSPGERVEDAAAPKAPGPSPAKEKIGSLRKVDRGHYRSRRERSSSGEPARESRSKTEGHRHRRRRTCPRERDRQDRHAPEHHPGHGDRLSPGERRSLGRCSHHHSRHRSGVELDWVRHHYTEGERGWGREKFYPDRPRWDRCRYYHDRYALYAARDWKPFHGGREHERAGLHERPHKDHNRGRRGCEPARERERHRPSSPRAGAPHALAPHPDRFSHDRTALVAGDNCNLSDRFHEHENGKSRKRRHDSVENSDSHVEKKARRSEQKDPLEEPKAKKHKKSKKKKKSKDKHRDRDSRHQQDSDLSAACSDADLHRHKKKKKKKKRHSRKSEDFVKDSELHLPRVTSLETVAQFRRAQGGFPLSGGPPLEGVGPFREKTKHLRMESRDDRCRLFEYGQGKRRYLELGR
Procedure, shortened: (§1)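 Average log2 ratios of fragment over vehicle were obtained by unpaired t-test from global-median-normalised Spectronaut label-free quantities. Proteins with ≥2 unique peptides were included. HEK293T lysate (495 µg per sample) was treated in triplicate with fragment at 200 µM or vehicle for 3 h, then with Biotin-Ahx-Ub-VS at 0.5 µM final for 1 h, and labelled DUBs were NeutrAvidin-enriched and run by diaPASEF LC-MS/MS.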

USP46 = USP46 (UniProt P62068)
Procedure, shortened: as §1

USP47 = target: T2, USP47 (UniProt Q96K76)
T2 sequence (whole entry): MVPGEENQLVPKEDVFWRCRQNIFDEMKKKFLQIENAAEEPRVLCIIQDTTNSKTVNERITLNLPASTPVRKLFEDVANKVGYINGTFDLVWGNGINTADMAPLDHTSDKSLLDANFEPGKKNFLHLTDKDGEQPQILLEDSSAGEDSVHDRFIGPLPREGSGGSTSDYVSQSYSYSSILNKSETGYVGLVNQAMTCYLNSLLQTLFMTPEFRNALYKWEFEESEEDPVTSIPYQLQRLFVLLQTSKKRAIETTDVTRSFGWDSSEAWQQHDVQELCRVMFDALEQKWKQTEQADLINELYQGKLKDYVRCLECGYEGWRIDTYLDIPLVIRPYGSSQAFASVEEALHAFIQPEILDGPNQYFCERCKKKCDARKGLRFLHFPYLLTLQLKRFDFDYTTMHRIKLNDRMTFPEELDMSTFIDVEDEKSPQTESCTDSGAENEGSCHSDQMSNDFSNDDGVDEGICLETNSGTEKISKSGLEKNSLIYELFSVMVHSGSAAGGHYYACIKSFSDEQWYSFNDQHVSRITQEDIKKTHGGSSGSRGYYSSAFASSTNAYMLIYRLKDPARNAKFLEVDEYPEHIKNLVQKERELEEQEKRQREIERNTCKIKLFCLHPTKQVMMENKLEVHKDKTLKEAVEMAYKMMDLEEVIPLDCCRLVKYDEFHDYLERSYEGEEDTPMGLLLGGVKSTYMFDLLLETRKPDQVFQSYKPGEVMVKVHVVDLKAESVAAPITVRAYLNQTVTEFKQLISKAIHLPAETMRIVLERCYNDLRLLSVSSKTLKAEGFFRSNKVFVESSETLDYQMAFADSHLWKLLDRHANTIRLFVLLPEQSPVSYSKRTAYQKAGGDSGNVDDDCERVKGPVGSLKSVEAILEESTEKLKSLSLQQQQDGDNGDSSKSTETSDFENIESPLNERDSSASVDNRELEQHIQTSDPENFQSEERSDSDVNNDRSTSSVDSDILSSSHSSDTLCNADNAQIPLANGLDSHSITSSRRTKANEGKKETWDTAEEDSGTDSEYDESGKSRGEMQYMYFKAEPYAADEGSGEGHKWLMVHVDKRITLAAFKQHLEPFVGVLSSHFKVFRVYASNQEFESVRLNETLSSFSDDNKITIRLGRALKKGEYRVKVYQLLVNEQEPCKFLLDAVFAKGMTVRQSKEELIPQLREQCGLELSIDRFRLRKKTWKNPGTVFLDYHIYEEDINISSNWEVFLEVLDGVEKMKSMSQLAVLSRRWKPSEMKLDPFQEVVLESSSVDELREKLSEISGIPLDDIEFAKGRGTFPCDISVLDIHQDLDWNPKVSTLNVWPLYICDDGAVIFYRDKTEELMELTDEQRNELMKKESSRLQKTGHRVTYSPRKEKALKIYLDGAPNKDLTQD
Procedure, shortened: as §1

USP48 = target: T3, USP48 (UniProt Q86UV5)
T3 sequence (whole entry): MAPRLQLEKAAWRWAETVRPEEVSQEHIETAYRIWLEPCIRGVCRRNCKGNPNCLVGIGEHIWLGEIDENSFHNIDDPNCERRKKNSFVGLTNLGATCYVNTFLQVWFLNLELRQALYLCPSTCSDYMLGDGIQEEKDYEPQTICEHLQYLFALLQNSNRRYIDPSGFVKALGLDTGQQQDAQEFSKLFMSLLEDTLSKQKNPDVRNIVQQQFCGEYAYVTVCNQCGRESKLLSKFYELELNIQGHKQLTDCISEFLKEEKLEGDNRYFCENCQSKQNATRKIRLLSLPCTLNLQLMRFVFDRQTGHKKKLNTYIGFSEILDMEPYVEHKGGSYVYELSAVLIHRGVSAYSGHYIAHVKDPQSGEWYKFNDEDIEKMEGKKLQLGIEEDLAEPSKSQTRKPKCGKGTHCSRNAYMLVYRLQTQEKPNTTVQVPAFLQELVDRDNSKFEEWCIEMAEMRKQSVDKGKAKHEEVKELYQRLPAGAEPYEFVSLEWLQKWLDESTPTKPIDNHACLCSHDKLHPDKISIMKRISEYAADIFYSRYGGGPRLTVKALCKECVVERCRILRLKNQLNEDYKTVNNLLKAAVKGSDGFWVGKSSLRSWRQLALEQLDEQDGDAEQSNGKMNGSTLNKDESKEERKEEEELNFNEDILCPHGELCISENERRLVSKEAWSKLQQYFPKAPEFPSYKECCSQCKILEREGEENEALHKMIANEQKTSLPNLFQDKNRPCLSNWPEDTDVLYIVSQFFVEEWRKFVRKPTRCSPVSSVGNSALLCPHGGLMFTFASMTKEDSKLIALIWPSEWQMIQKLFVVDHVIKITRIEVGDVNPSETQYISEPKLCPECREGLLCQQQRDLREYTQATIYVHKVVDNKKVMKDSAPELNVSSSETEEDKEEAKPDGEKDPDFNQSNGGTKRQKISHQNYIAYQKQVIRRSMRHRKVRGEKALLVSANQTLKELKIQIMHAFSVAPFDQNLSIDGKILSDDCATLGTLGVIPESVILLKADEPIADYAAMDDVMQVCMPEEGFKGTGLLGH
Procedure, shortened: as §1

USP5 = target: T4, USP5 (UniProt P45974)
T4 sequence (whole entry): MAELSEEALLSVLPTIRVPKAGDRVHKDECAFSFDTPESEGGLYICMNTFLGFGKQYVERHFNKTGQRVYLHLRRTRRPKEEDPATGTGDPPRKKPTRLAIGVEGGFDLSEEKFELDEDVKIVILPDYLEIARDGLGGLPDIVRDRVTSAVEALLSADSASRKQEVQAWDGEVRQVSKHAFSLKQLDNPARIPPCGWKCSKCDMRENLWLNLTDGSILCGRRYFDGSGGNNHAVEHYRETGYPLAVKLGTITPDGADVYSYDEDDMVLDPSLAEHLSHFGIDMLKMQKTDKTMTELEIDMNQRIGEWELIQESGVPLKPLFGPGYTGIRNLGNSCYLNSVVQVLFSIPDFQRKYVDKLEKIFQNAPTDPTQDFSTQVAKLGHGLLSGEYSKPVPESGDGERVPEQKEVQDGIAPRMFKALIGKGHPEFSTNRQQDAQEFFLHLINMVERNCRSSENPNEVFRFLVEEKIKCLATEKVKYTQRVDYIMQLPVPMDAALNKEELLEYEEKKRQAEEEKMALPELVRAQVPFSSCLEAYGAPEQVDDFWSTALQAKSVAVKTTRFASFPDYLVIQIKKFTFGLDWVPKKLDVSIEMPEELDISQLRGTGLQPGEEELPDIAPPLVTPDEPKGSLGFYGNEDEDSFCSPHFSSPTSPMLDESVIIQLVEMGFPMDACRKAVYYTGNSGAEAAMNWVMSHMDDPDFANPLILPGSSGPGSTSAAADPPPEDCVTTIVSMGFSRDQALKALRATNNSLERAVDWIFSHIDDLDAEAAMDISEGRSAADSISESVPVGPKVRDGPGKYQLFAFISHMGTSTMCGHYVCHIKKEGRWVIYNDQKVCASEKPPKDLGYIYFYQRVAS
Procedure, shortened: as §1

USP54 = USP54 (UniProt Q70EL1)
Procedure, shortened: as §1

USP7 = USP7 (UniProt Q93009)
Procedure, shortened: as §1

USP8 = target: T5, USP8 (UniProt P40818)
T5 sequence (whole entry): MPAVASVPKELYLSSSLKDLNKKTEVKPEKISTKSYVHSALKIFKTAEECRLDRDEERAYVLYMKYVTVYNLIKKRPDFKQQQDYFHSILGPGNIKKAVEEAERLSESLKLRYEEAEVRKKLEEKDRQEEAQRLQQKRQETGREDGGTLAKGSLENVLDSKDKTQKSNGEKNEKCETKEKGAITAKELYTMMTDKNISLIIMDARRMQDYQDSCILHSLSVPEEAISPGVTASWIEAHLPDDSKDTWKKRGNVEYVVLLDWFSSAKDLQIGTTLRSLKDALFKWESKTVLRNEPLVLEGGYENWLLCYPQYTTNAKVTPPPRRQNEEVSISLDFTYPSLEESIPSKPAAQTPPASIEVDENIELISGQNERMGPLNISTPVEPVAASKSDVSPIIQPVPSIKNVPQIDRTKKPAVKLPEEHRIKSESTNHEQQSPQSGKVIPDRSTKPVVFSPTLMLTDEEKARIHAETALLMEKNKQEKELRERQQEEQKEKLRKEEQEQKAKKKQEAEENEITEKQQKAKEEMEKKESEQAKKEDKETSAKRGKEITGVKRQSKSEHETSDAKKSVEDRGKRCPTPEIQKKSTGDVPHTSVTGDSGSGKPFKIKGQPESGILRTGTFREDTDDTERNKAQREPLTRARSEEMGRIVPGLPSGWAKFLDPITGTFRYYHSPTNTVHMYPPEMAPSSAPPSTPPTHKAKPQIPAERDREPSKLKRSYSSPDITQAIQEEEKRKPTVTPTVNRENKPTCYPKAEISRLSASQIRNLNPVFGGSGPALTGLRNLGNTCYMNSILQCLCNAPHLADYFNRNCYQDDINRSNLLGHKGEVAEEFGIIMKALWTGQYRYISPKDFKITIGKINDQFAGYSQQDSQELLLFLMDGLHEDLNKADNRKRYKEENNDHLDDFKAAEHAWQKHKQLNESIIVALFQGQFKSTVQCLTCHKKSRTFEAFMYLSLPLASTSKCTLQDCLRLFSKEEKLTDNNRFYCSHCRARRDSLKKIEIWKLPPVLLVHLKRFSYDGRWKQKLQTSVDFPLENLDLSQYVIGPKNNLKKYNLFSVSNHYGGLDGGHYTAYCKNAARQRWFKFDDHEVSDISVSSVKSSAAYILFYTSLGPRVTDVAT
Procedure, shortened: as §1

USP9X = USP9X (UniProt Q93008)
Procedure, shortened: as §1

UniProt O00487 = target: UniProt O00487
Procedure, shortened: as §1

Measured: log2 ratio of Biotin-Ahx-Ub-VS probe labelling

Sequence of UniProt O00487 (O00487 whole entry): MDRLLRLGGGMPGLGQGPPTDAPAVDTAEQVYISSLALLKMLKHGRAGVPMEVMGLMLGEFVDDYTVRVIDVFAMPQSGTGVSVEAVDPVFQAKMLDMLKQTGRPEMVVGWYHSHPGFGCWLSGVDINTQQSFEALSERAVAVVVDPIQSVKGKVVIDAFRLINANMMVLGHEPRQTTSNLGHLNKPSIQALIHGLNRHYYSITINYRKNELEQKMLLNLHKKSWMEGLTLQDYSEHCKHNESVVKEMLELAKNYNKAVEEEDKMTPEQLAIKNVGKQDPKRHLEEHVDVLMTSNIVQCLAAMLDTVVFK
Sequence of USP9X (Q93008 whole entry): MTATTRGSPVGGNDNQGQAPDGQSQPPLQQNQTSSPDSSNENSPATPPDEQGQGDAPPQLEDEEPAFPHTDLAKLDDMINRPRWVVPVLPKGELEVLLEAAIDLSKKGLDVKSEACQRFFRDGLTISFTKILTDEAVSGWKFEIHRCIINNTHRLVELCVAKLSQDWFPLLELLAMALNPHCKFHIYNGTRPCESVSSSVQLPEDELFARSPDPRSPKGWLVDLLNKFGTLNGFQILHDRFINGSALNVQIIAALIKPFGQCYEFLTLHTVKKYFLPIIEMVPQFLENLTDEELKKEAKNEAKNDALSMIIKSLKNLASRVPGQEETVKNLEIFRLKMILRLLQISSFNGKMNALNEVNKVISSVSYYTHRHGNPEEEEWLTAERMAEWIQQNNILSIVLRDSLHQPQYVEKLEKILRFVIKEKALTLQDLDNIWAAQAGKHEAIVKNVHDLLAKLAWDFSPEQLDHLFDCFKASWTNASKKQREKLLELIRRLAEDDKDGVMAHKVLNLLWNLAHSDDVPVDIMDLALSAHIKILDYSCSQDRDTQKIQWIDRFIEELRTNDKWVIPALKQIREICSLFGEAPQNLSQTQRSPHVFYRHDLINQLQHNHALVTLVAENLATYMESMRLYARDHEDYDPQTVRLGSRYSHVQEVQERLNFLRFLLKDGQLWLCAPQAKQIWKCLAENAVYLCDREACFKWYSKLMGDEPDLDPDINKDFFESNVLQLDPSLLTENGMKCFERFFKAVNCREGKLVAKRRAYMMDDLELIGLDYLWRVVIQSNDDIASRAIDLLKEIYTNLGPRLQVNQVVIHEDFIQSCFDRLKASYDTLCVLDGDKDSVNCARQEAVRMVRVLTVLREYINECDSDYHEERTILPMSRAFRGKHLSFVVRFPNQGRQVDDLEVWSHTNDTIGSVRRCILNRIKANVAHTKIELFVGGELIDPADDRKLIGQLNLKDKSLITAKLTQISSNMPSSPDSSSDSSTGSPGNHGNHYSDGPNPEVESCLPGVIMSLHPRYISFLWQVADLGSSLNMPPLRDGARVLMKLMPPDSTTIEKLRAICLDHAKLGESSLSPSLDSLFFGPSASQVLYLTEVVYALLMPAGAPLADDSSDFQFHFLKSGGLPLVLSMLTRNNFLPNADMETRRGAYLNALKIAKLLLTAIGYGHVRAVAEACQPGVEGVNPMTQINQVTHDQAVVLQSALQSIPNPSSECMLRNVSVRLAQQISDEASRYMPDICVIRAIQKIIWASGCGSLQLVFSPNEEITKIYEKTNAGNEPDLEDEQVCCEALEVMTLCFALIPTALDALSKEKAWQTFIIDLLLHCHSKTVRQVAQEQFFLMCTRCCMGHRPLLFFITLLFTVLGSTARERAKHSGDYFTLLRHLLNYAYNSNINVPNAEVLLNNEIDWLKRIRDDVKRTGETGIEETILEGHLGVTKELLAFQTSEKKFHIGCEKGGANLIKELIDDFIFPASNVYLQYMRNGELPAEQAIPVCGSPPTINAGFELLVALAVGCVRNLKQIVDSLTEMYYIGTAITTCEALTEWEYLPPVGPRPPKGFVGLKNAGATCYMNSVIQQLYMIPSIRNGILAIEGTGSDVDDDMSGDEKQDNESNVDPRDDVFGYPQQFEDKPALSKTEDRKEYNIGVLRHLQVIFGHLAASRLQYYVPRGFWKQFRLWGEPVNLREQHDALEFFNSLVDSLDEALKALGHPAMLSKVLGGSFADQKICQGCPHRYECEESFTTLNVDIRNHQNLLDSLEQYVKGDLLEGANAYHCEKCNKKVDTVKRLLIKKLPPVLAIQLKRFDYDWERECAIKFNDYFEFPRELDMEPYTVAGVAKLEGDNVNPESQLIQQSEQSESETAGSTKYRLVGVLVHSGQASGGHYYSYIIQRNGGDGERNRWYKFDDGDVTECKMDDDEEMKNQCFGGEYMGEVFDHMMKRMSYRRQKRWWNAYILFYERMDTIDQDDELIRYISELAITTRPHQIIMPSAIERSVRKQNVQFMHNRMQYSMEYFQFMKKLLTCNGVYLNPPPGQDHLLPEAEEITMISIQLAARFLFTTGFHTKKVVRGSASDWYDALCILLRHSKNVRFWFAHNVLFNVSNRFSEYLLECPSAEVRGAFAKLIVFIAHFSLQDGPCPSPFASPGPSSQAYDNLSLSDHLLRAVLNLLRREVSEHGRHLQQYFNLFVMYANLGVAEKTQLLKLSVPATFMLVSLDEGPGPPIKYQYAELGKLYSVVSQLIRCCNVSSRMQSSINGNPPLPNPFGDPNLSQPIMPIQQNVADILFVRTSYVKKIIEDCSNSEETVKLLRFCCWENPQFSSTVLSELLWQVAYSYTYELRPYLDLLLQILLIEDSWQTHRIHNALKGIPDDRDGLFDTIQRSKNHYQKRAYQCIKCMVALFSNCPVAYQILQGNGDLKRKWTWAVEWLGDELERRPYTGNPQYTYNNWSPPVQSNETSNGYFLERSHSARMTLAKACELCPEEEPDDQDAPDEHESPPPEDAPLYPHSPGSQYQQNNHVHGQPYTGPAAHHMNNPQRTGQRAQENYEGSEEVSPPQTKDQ
Sequence of USP54 (Q70EL1 whole entry): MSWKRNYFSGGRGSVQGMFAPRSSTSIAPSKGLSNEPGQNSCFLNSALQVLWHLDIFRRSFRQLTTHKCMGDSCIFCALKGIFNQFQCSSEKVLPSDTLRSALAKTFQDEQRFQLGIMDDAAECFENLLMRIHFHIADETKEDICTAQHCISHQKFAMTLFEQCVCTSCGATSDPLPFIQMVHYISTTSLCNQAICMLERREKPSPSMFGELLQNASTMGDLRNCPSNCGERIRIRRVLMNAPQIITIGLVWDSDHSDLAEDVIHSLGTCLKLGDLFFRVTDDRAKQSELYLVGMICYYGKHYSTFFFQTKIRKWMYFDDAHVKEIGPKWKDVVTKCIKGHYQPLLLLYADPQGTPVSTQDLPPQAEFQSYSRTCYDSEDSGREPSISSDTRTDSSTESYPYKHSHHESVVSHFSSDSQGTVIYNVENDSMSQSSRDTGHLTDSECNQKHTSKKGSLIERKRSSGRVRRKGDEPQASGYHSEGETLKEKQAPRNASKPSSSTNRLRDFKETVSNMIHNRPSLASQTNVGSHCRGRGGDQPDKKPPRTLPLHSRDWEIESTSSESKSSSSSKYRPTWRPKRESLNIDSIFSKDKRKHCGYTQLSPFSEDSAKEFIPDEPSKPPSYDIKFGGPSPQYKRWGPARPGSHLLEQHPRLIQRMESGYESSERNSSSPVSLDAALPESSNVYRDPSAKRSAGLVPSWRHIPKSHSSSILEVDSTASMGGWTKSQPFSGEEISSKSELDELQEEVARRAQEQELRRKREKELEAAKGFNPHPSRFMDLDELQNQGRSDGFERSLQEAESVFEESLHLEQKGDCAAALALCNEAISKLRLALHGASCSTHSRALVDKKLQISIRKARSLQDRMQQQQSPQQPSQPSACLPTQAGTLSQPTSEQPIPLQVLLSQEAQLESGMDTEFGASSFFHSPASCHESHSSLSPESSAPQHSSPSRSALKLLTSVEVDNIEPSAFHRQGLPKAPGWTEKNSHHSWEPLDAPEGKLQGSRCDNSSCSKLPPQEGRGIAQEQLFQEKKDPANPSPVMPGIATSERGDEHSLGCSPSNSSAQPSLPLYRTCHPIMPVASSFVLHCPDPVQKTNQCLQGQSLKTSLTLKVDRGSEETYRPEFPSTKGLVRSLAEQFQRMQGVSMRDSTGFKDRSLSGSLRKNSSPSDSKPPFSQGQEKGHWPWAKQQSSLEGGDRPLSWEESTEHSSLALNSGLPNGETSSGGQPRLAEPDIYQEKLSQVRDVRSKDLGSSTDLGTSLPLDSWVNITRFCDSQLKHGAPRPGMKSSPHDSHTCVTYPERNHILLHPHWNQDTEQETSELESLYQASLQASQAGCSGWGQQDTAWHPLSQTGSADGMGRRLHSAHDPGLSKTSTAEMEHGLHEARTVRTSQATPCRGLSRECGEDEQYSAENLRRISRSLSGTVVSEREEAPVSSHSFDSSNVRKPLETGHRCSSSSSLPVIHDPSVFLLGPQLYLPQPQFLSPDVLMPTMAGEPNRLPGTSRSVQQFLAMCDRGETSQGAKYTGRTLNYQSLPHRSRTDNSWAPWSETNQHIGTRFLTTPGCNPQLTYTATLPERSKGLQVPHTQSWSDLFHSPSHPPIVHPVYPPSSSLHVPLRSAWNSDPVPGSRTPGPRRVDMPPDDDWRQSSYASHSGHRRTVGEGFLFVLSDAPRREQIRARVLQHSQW
Sequence of USP46 (P62068 whole entry): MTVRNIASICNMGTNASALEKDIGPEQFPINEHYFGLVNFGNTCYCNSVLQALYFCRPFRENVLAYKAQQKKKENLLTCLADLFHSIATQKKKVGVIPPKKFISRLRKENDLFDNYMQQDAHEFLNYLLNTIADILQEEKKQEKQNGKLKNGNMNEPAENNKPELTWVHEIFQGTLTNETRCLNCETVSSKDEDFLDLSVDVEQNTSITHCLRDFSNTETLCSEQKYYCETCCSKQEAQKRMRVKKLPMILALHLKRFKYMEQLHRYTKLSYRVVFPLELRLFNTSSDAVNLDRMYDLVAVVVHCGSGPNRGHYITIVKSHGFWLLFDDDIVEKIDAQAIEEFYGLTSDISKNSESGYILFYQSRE

Cl.O=C(CCl)N1CCCC(c2ncc[nH]2)C1 (stereo not given)
inactive: USP42 -0.153 | USP46 0.183 | USP47 -0.357 | USP48 -0.331 | USP5 0.191 | USP54 0.506 | USP7 -0.273 | USP8 -0.0352 | USP9X -0.121 | UniProt O00487 -0.0974
